Compound activity as filed in PubChem BioAssay.
nsP2pro inh = blocks chikungunya virus nsP2 protease peptide cleavage | 1.1% of 31,000 active | Q8JUX6 | Potency, µM (highest dose often 24.9 µM), without a hit: at the top dose activity change, negative = inhibition, most hits filed as inhibitors | FRET peptide cleavage, nsP2pro, fluorescence 1 h; note: nearly all actives have a fitted effect of over 60% in size
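Enzyme 150 nM, substrate 2.5 uM (both final); Tris-HCl 10 mM pH 8.0 + 0.01% Tween 20; cpd up to 25 uM, 7 pts; 15 min preinc., 1 h RT; fluorescence ex 525/em 598.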
CHIKV nsP2 cell = cell-based CHIKV nsP2 protease inhibition, secondary | shares compounds with nsP2pro inh | cell-based CHIKV nsP2 protease reporter assay | Potency, µM (top dose mostly 51.1 µM), inactives show at the highest dose activity change, negative = inhibition, most hits filed as inhibitors | 10% of 450 active; note: nearly all actives have a fitted effect of over 70% in size
NSP2 full ctr = inhibits full-length CHIKV NSP2 enzyme. shares compounds with nsP2pro inh. Full-length CHIKV NSP2 protease enzymatic counterscreen. Potency, µM (titrated, usually from 50.7 µM), without a hit: top-dose activity change, negative = inhibition, hits mostly inhibitors. 39% of 410 active; note: nearly all actives have a fitted effect of over 65% in size
Furin counter = human furin inhibition, counterscreen for nsP2pro inhibitors | AID 1964102 | shares compounds with nsP2pro inh | Potency, µM (titrated, usually from 50.6 µM), for inactives: top-dose activity change, negative = inhibition, hits mostly inhibitors | Recombinant human furin enzymatic counterscreen, fluorogenic substrate | 6% of 410 active
nsP2 NS23 pep = selectivity test for CHIKV nsP2 protease inhibitors: endogenous NS2/3 peptide | shares compounds with nsP2pro inh | Potency, µM (doses to about 51 µM), inactives show top-dose activity change, negative = inhibition, hits mostly inhibitors | AID 1964103 | Purified CHIKV nsP2 protease, endogenous NS2/3 peptide cleavage | 34% of 410 active; note: nearly all actives have a fitted effect of over 55% in size
Papain cs = selectivity counter-screen for CHIKV nsP2 protease inhibitors: papain. shares compounds with nsP2pro inh. purified papain protease activity, enzymatic inhibition. Potency, µM (top dose mostly 51 µM), for the others: at the top dose activity change, negative = inhibition, hits mostly inhibitors. 5% of 410 active. AID 1964104
Target sequence (P00784 whole entry, looked up): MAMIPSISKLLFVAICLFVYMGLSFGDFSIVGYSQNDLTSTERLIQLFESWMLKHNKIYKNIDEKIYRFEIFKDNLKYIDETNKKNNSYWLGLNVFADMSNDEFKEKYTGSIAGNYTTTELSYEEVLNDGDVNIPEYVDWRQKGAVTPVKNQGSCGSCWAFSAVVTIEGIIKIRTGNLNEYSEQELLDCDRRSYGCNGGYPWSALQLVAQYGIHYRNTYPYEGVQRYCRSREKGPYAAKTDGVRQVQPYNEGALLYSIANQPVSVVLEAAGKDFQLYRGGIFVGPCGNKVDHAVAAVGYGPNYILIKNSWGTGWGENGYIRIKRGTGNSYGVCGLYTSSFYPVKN
nsP2pro confirm = CHIKV nsP2 protease inhibition, confirmatory qHTS; 43% of 410 active; Potency, µM (highest dose often 25.5 µM), for inactives: at the highest dose activity change, negative = inhibition, hits mostly inhibitors; shares compounds with nsP2pro inh; CHIKV nsP2 protease enzymatic activity, qHTS; note: nearly all actives have a fitted effect of over 75% in size
HCV NS3 4A cs = selectivity counter-screen for CHIKV nsP2 protease inhibitors: HCV NS3/4A. shares compounds with nsP2pro inh. HCV NS3/4A protease biochemical counterscreen. Potency, µM (doses to about 50.9 µM), hits mostly inhibitors. 20% of 410 active. AID 1964106; note: nearly all actives have a fitted effect of over 55% in size
* hit, by the source's call; i = inactive; ? = inconclusive; ! = not confirmed by another sample; [ ] = remark or other dose. This is one part of a sample in which hits are shown more often than they occur. Calls come from the whole dose curve. % is set by controls: 0 for no effect and ±100 for the full control effect; potency is the fitted concentration of half-maximal effect.

SMILES | nsP2pro inh | others
COc1cccc(-c2cc(F)ccc2C2Cc3nc(N)nc(C)c3C(=O)N2)n1 (stereo not drawn) | -20%
CN1CCC(c2c[nH]c3ccc(NC(=O)c4ccc(F)cc4)cc23)CC1 | 16%
O=C1Nc2ccccc2/C1=C\c1cc(F)c(O)c(F)c1 | i
Cc1ccc(CN(Cc2ccco2)C(=O)c2ccc(Cl)cc2Cl)cc1 | 32%
Cc1cc(C)nc(NC(=S)N2CCN(c3cc(C(F)(F)F)nc4ccccc34)CC2)c1 | -13%
CCN(CC)C(=O)C(c1ccccc1)N1CCN(c2ccc(NC(=O)c3ccccc3-c3cccnc3)cc2F)CC1 (stereo not drawn) | 1%
O=C(Nc1ccc(N2CCOCC2)c(C(=O)O)c1)c1ccc(Br)cc1 | 3.5µM* | CHIKV nsP2 cell=11%;NSP2 full ctr=2.9µM*;Furin counter=?;nsP2 NS23 pep=6.5µM*;Papain cs=3%;nsP2pro confirm=5.7µM*;HCV NS3 4A cs=1.6µM*
Cc1ccc(NS(=O)(=O)c2cccc(C(=O)Nc3nc(-c4ccccc4)cs3)c2)cc1 | -26%
Cc1ccc(NC(=O)CSc2nc(-c3cccs3)nc3cc(=O)[nH]n23)cc1C | -7%
O=C1c2c(O)ccc(O)c2C(=O)c2c(NCCNCCO)ccc(NCCNCCO)c21 | 219%
CN1CCN2c3c(cccc31)[C@@H]1CN(CCCC(=O)c3ccc(F)cc3)CC[C@@H]12 | -15%
COc1ccnc(NC(=S)N2CCN(c3ccccc3C(F)(F)F)CC2)c1 | -1%
c1ccc(CN(Cc2ccccc2)Cc2nnc(-c3cc4ccccc4[nH]3)s2)cc1 | 8.9µM* | CHIKV nsP2 cell=25%;NSP2 full ctr=12%;Furin counter=-5%;nsP2 NS23 pep=27%;Papain cs=2%;nsP2pro confirm=2%;HCV NS3 4A cs=i
O=S(=O)(Nc1ccccc1)c1ccc(NCc2ccc(Br)cc2O)cc1 | -26%
COc1ccc(CNS(=O)(=O)c2cc3c(cc2C)N(C)CCO3)cc1 | -20%
COc1cccc(CN(C)c2ccc([S+](=O)([O-])Nc3nccs3)cc2)c1O | 1%
COc1ccc(NC(=O)C2=C(C)Nc3ncnn3C2c2ccc(C)o2)cc1 (stereo not drawn) | -14%
O=c1oc2c3c(ccc2c2ccccc12)OCN(Cc1ccccc1Cl)C3 | 1.1µM* | CHIKV nsP2 cell=115%;NSP2 full ctr=-1%;Furin counter=-11%;nsP2 NS23 pep=12µM*;Papain cs=-4%;nsP2pro confirm=4µM*;HCV NS3 4A cs=i
COC(=O)c1c(NC(=O)C(C)N2C(=O)c3ccccc3C2=O)sc2c1C(C(=O)OC)CC2 (stereo not drawn) | ? | CHIKV nsP2 cell=?;NSP2 full ctr=?;Furin counter=-9%;nsP2 NS23 pep=5.8µM*;Papain cs=-9%;nsP2pro confirm=3.6µM*;HCV NS3 4A cs=i
CCCCOC(=O)c1ccnc2cc(C(OCCN3CCCCC3)c3ccccc3C)sc12 (stereo not drawn) | 46%
O=C(c1ccc(Cl)cc1)N(Cc1ccco1)Cc1ccco1 | -9%
Cc1sc(NC(=O)Cc2ccc3c(c2)OCO3)nc1-c1ccc2c(c1)CCN2C | -13%
Fc1ccc(-c2cccc(CN3CCOCC3)c2)c(Cl)c1 | 2%
Cc1ccc(N[S+](=O)([O-])c2cc3c(cc2Cl)CCC(=O)N3)cc1Br | -1%
CN(C)Cc1nnc(C2CC(NC(=O)Cc3c(F)cccc3Cl)C2)n1C (stereo not drawn) | -8%
SMILES | nsP2pro inh | others
O=C(O)c1ccc(CCCc2ccc(OCCc3ccc(F)cc3)cc2)o1 | 31%
Cc1cc(NC(=O)Nc2nnc(C3CCCCC3)s2)ccc1Cl | -2%
COC1(C[S@@](=O)c2ccccc2)CCN(CCc2c[nH]c3ccc(F)cc23)CC1 | ? | CHIKV nsP2 cell=49%;NSP2 full ctr=-9%;Furin counter=-2%;nsP2 NS23 pep=-18%;Papain cs=0%;nsP2pro confirm=-18%;HCV NS3 4A cs=i
CC(=O)c1c(C)oc2c1cc(NS(=O)(=O)c1c(C)cc(C)cc1C)c1ccccc12 | -27%
O=C(Nc1ccc(S(=O)(=O)Nc2nccs2)cc1)C1CCC2(CCC2)CC1 | -6%
CC/C=C\C/C=C\C/C=C\C/C=C\C/C=C\CCCC(=O)O | ? | CHIKV nsP2 cell=13%[100 µM];NSP2 full ctr=6.7µM*;Furin counter=-11%[100 µM];nsP2 NS23 pep=?;Papain cs=33µM*;nsP2pro confirm=8.2µM*;HCV NS3 4A cs=i
Cc1ccc2nc(NC(=O)c3cccn(Cc4ccccc4F)c3=O)sc2c1 | -13%
Cc1ccccc1S(=O)(=O)Nc1cnccc1C(=O)Nc1nc(-c2ccccc2)cs1 | i
COc1cccc(C2N=C(Nc3nc4ccccc4o3)NC3=C2C(=O)CCC3)c1 (stereo not drawn) | -20%
CCCCN(Cc1ccc(C(=O)NO)cc1)C(=O)Nc1ccccc1 | -25%
CC(C)n1nc(C#Cc2ccccc2)c2c(N)ncnc21 | 4.4µM* | CHIKV nsP2 cell=87%;NSP2 full ctr=?;Furin counter=?;nsP2 NS23 pep=?;Papain cs=39%;nsP2pro confirm=8µM*;HCV NS3 4A cs=?
COc1ccc(S(=O)(=O)Nc2cccnc2Nc2ccc(O)cc2)cc1 | ? | CHIKV nsP2 cell=-8%;NSP2 full ctr=8%;Furin counter=-13%;nsP2 NS23 pep=i;Papain cs=-9%;nsP2pro confirm=1%;HCV NS3 4A cs=i
CCCCN(CCCC)C(=S)[S-].CCCCN(CCCC)C(=S)[S-].[Zn+2] | 0.56µM* | CHIKV nsP2 cell=?;NSP2 full ctr=0.23µM*;Furin counter=7.3µM*;nsP2 NS23 pep=1.6µM*;Papain cs=4.1µM*;nsP2pro confirm=0.36µM*;HCV NS3 4A cs=i
Cc1ccc(-c2csc3ncnc(Sc4nnnn4C)c23)cc1 | i
COc1ccccc1-c1ccc(CN2CCCC(c3nc4ccc(C)cc4c(=O)[nH]3)C2)cc1 (stereo not drawn) | -4%
O=C(/C=C/c1cccnc1)NCCCCC1CCN(C(=O)c2ccccc2)CC1 | ? | CHIKV nsP2 cell=-28%;NSP2 full ctr=18%;Furin counter=12%;nsP2 NS23 pep=i;Papain cs=-8%;nsP2pro confirm=22%;HCV NS3 4A cs=i
CN1CCc2nc(C(=O)N[C@@H]3C[C@@H](C(=O)N(C)C)CC[C@@H]3NC(=O)C(=O)Nc3ccc(Cl)cn3)sc2C1 | ? | CHIKV nsP2 cell=-10%;NSP2 full ctr=14%;Furin counter=12%;nsP2 NS23 pep=6%;Papain cs=-4%;nsP2pro confirm=-12%;HCV NS3 4A cs=i
CN1CCN(C(=O)c2ccc(Nc3nccc(-c4cccs4)n3)cc2Cl)CC1 | -2%
c1ccc(-n2cc(-c3nnc4n3CCCCC4)c3ccccc32)cc1 | i
COC(=O)N1CCCCC1C(=O)N1CCC2(CC1)c1nc[nH]c1CCN2C (stereo not drawn) | -11%
CC(C)N1C(=O)C2(CCCC2)C1C(=O)NCCCN1CCc2ccccc2C1 (stereo not drawn) | -18%
CCC(C)n1cc(C)c2c(C(=O)NCc3c(C)cc(C)[nH]c3=O)cc(-c3ccc(N4CCNCC4)nc3)cc21 (stereo not drawn) | 64%
CCc1cn(C[C@@H](C(=O)O)N(CC)CC)c(=O)[nH]c1=O | -4%[39.2 µM]
COC(=O)[C@H](Cc1ccc(OC)cc1)NC(=O)[C@H]1CN(S(=O)(=O)c2ccccc2)CCN1S(=O)(=O)c1ccccc1 | 2%
